PubChem BioAssay AID2284133 (EPA ToxCast)
The source made the active and inactive calls. The calls were made as follows: active = hit-call score of the fitted dose curve at least 0.9, where 1 is the maximum; inactive = score below 0.9.

These molecules were tested against human MARK1 CAMK Kinase, MARK1 (gene 4139) (UniProt Q9P0L2) (assay: ERF_FR_ENZ_hMARK1: Eurofins (ERF) Enzymatic Radiometric [Km ATP] KinaseProfiler LeadHunter Assay for human MARK1 CAMK Kinase).
Method: ERF_FR_ENZ_hMARK1 is a biochemical, single-readout assay that uses extracted gene-proteins in a cell-free assay. Measurements were taken 0.5 hour after chemical dosing in a 96-well plate. See MARK1 Human CAMK Kinase Enzymatic LANCE Assay [Km ATP], Cerep.ERF_FR_ENZ_hMARK1 is an assay component calculated from the ERF_FR_ENZ_hMARK1 assay. It is designed to measure enzyme activity using a type of enzyme reporter as detected by fluorescence intensity with LANCE technology.Data from the assay component ERF_FR_ENZ_hMARK1 was analyzed at the assay endpoint, ERF_FR_ENZ_hMARK1, in the positive analysis fitting direction relative to DMSO as the negative control and baseline of activity. Using a type of enzyme reporter, loss-of-signal activity can be used to understand changes in enzymatic activity as they relate to gene MARK1. To generalize the intended target to other relatable targets, this assay endpoint is annotated to the kinase intended target family, where the subfamily is serine/threonine kinase.
[…] is incubated with 50 mM Na-b-glycerophosphate pH 7.5, 0.1 mM EGTA, 30 uM […], 10 mM MgAcetate and [gamma-33P]-ATP (specific activity and concentration as required). The reaction is initiated by the […] addition of the Mg/ATP mix. After incubation for 40 minutes at room temperature, the reaction is stopped by the addition of phosphoric acid to a concentration of 0.5%. […]

human MARK1 CAMK Kinase, MARK1 (gene 4139), sequence (Q9P0L2 whole entry, looked up): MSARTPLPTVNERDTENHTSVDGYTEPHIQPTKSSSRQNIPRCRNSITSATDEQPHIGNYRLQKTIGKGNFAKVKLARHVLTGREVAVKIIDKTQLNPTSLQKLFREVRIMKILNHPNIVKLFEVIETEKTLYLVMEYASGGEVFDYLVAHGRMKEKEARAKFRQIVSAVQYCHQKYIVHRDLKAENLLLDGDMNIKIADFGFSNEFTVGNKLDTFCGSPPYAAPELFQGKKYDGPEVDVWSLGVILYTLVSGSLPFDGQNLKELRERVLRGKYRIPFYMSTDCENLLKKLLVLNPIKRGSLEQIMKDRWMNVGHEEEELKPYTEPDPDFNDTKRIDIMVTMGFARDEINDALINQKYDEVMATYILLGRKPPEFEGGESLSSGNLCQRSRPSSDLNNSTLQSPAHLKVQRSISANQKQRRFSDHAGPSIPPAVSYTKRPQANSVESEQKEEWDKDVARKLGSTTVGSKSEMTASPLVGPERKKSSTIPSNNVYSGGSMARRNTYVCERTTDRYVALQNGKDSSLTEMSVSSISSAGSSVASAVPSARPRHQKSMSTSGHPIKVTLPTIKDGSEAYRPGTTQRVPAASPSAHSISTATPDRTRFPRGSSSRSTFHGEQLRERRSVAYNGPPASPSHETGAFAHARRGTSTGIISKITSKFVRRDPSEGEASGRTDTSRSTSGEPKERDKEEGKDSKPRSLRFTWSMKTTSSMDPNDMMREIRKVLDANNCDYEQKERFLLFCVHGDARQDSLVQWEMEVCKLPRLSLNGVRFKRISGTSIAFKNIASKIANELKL

SMILES | outcome
O=C(/C=C/c1ccc(O)cc1)CC(=O)/C=C/c1ccc(O)cc1 | inactive
